This is part of a sample that, as a whole, favours compounds with a hit. Of some 83,000 tested, about 20% had one in any assay.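 Interpretation: 100, growth as untreated; towards 0, rising growth inhibition; 0, no net growth; 0 to -100, cell death. Compounds scoring below 10 were considered active.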 Unmarked numbers belong to inactive results. The source made the active and inactive calls.
These compounds were tested on KM12 colon (assay: NCI-60 one-dose screen, 48 h (100 = growth as untreated, 0 = no growth, -100 = all killed)). Details: 10 µM unless noted.

**Q.** Which growth does the source give for `COc1cccc(CC(C)=C(c2ccc(OCCN(C)C)cc2)c2ccc(OCCN(C)C)cc2)c1` here?
**A.** -1.23% (active)

**Q.** Which growth does the source give for `N/C(=N\C(N)=N\c1nc2ccccc2s1)c1cccc(Br)c1` here?
**A.** 66.5%

**Q.** With `O=C(Nc1ccc(Cl)c(Cl)c1)NS(=O)(=O)c1cnccc1Oc1ccc(F)cc1` as the compound, how does the growth read?
**A.** 48.7%

**Q.** Which growth does the source give for `Cc1ccc(S(=O)(=O)NC(=O)n2cc(-c3ccncc3)c(-c3ccc(Cl)c(O)c3)n2)cc1` here?
**A.** 118%

**Q.** With `CCN(CC)CCC(CNc1ccnc2cc(Cl)ccc12)c1ccc(Cl)cc1` (stereo unspecified) as the compound, how does the growth read?
**A.** 17.9%

**Q.** How did the growth turn out when `CCN(CC)CCOc1ccc(Cl)c(C)c1` was run?
**A.** 105%

**Q.** `OC(c1cc2cc(Br)ccc2c2cc(Br)ccc12)C1CCCCN1` (stereo unspecified) was tested. Which growth did it give?
**A.** -91.7% (active)

**Q.** Which growth does the source give for `CCN(CC)CCC(CNc1ccnc2cc(Cl)ccc12)c1ccccc1` (stereo unspecified) here?
**A.** 84.1%

**Q.** With `CCCCCCCCCCCCNC(=O)[C@H]1CSC(c2cc3ccccc3s2)N1` (stereo partly specified) as the compound, how does the growth read?
**A.** -50.7% (active)

**Q.** Which growth does the source give for `CCCCCCN1CSC(=S)N(CCCCCC)C1` here?
**A.** 103%

**Q.** Which growth does the source give for `CC1(c2ccc(Cl)cc2)OC(=O)CC(=O)O1` here?
**A.** 110%

**Q.** `O=C(NS(=O)(=O)c1ccc2ccccc2c1)n1cc(-c2ccncc2)c(-c2ccc(Cl)c(O)c2)n1` was tested. Which growth did it give?
**A.** 103%

**Q.** How did the growth turn out when `CN(C)CCOC(=O)Nc1ccccc1Cl` was run?
**A.** 112%

**Q.** For `Cc1c(C(=O)/C=C/c2csc3ccccc23)[n+](=O)c2ccccc2n1[O-]`, which growth is on record?
**A.** 48.4%

**Q.** With `CN(C)CCCN(c1nc(C(Cl)(Cl)Cl)ns1)c1nc(C(Cl)(Cl)Cl)ns1` as the compound, how does the growth read?
**A.** 18.4%

**Q.** How did the growth turn out when `CC[N+](CC)=c1cc2oc3cc(N(C)C)ccc3nc-2cc1C` was run?
**A.** 33.3%

**Q.** With `CCN(CC)CCC(CNc1c2ccc(Cl)cc2nc2ccc(OC)cc12)c1ccccc1` (stereo unspecified) as the compound, how does the growth read?
**A.** -24.1% (active)

**Q.** Which growth does the source give for `CN1CCN(Cc2ccc(NC(=O)c3nc4ccc5[nH]ncc5c4c4c3CCC4)cc2C(F)(F)F)CC1` here?
**A.** -79.8% (active)

**Q.** For `COc1ccc(N=Cc2c(O)ccc3c2oc2cc(Cl)c(O)c(Cl)c23)cc1`, which growth is on record?
**A.** 104%

**Q.** `O=C(O)C1CCCCN1c1nc(Cl)nc(Cl)n1` (stereo unspecified) was tested. Which growth did it give?
**A.** 111%

**Q.** Which growth does the source give for `C=CCn1c2ccccc2c2c3c(c4c5ccccc5n(CC=C)c4c21)C(=O)N(O)C3=O` here?
**A.** 26.4%

**Q.** Which growth does the source give for `Nc1cccc(Cl)c1N` here?
**A.** 99.5%

**Q.** With `O=C(NS(=O)(=O)c1ccccc1)n1cc(-c2ccncc2)c(-c2ccc(Cl)c(O)c2)n1` as the compound, how does the growth read?
**A.** 99.6%

**Q.** For `Cc1csc(NC(c2ccc(Br)cc2)c2c(C)nc3ccccn23)n1` (stereo unspecified), which growth is on record?
**A.** 97.7%

**Q.** Which growth does the source give for `COc1cc(-c2nn(C(=O)NS(=O)(=O)c3ccccc3)cc2-c2ccncc2)ccc1Cl` here?
**A.** 94.5%

**Q.** With `CCN(CC)CCCC(C)Nc1c2ccc(Cl)cc2nc2cc(OC)c(OC)cc12` (stereo unspecified) as the compound, how does the growth read?
**A.** 8.52% (active)

**Q.** Which growth does the source give for `CCCCCCCCCCCCNC(=O)[C@H]1CSC(c2ccsc2)N1` (stereo partly specified) here?
**A.** -92.7% (active)

**Q.** Which growth does the source give for `CC(C)(C)NCCC(O)c1cc2c(Cl)cc(Cl)cc2c2cc(C(F)(F)F)ccc12` (stereo unspecified) here?
**A.** -90.9% (active)

**Q.** For `COc1cc2c(cc1O)CCN1C[C@@H](CC(C)C)[C@@H](O)C[C@@H]21`, which growth is on record?
**A.** 109%

**Q.** Which growth does the source give for `Nc1ccc(C(=O)CSc2nc3ccccc3[nH]2)cc1` here?
**A.** 103%

**Q.** How did the growth turn out when `CCCC(=O)Oc1ccc(/C(=C(\C)c2ccccc2)c2ccc(OCCN(CC)CC)cc2)cc1` was run?
**A.** 79.5%

**Q.** For `C/C=C(\C)C(C(=O)NC1CCCCC1)N(C(=O)C1CCc2cc(F)ccc2O1)c1ccc(Cl)cc1` (stereo unspecified), which growth is on record?
**A.** 111%

**Q.** With `Cn1ccc(=O)c(S(N)(=O)=O)c1` as the compound, how does the growth read?
**A.** 103%

**Q.** `O=c1[nH]c(NCc2ccccc2)nc2nc(Nc3ccc(NC(=S)Nc4ccccc4)cc3)nc(-c3ccc(O)cc3O)c12` was tested. Which growth did it give?
**A.** 96.3%

**Q.** `COc1ccc(-n2c(-c3ccccc3)c(-c3ccccc3)c3c(SCC(=O)N/N=C/c4ccc(Cl)cc4)ncnc32)cc1` was tested. Which growth did it give?
**A.** 89.1%

**Q.** `COc1ccc(S(=O)(=O)NCCCNc2nccc(-c3c(-c4cccc([N+](=O)[O-])c4)nc4sccn34)n2)cc1` was tested. Which growth did it give?
**A.** 28.9%

Reference: PubChem BioAssay (NCI)
